# High-throughput results (PubChem BioAssay)
# DPM-DC inhibit: inhibitors of Streptococcus pneumoniae diphosphomevalonate decarboxylase | purified DPM-DC, PK/LDH coupled NADH fluorescence | calls only at 10 µM | 65,000 tested, 0.49% active;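 active = the 320 compounds with the highest percent inhibition in the single-dose primary screen, excluding strongly autofluorescent ones, cut at about 32% in these data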;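 also: kinetic rate of NADH fluorescence loss reporting ADP formed by the decarboxylase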
# NADH coupling: inhibitors of enzymes used to reach an NAD/NADH endpoint; coupled PK/LDH NADH assays, four targets; IC50, µM (titrated, usually from 10 µM), for the others: at the top dose inhibition; 65,000 tested, 0.02% active; AID 774;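 active = single-dose screening hits from any of four coupled enzyme assays that gave an IC50 when retested across doses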;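 also: the DPM-DC format reads NADH fluorescence rather than 340 nm absorbance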
# PMK inhibit: blocks S. pneumoniae phosphomevalonate kinase; purified PMK, PK/LDH-coupled NADH absorbance 340 nm; inhibition, % at 10 µM; 65,000 tested, 0.49% active;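 active = top-ranked compounds by inhibition in the single 10 µM screen, taking a fixed number of the strongest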;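 also: 0% = full reaction with DMSO carrier and 100% = background rate without enzyme reaction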
# MK inhibit: inhibitors of Streptococcus pneumoniae mevalonate kinase; 65,000 tested, 0.48% active; purified MK, PK/LDH-coupled NADH absorbance 340 nm; AID 555; inhibition, % at 10 µM;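 active = ranked among the strongest by inhibition in the single 10 µM screen, a fixed top-ranked set picked for dose follow-up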
# Fluor 339 460: intrinsic fluorescence of library compounds, ex339/em460 – biochemical, MLSMR library, data from DPM-DC assay, artefact control, profiling panel; compound autofluorescence, ex339/em460 nm, NADH buffer; stronger effect = higher value; 1 = no-compound wells, NADH background; fluorescence fold increase at 10 µM; 65,000 tested, 5.5% active;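 active = at 10 µM, mean starting fluorescence two-fold or more over control wells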;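 also: signal is the first read of a kinetic run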
# A340 absorber: compound absorbs light at 340 nm. compound absorbance at 340 nm, fold over control. fold change at 10 µM. 65,000 tested, under 10 active. AID 708;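 active = at 10 µM dose, initial 340 nm absorbance at least 2 fold that of control wells; inactive = change under 2 fold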;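 also: initial absorbance extrapolated from kinetic A340 decline of NADH oxidation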
# Starred values were filed as active, the others as inactive; i = inactive; / = no result shown. Rows were chosen to be rich in hits. Some 6.5% of all compounds tested hit in one or more screens of this group.
SMILES,DPM-DC inhibit,NADH coupling,PMK inhibit,MK inhibit,Fluor 339 460,A340 absorber
Cc1c2cnn(CC(=O)N3CCC4(CC3)OCCO4)c(=O)c2c(C)n1Cc1ccc(F)cc1,i,11.0%,29.0*,0.0,1.12,1.02
c1ccc(C2CC3CC4(CCCC4)N2O3)cc1 (configuration not stated),i,1.0%,0.0,3.0,1.12,0.99
COC(=O)CSC1=NP(=S)(SCC(=O)OC)N2CCCC2=C1C#N (configuration not stated),i,8.0%,13.0,10.0,1.05,1.05
Cc1cc(OCc2nn[nH]n2)c2c3c(c(=O)oc2c1)CCCC3,/,8.0%,8.0,7.0,3.81*,1.1
Cc1ccc2cc3cc(C(=O)N4CCC5(CC4)OCCO5)oc3nc2c1,i,15.0%,12.0,5.0,3.52*,1.2
O=C(Cn1ncc2c3ccccc3n(Cc3ccccc3)c2c1=O)N1CCC2(CC1)OCCO2,i,6.0%,18.0,0.0,1.53,1.04
CN1CCc2nc(SCC(=O)OC(C)(C)C)c(C#N)cc2C1,/,7.0%,0.0,13.0,2.32*,1.05
COc1cc(OC)c(OC)cc1CNCCc1ccc(OC)c(OC)c1,i,14.0%,0.0,42.0*,1.04,1.08
Cc1cccc(N2CCc3c2nc2ccccc2c3N)c1,/,0.0%,0.0,0.0,3.8*,1.07
CCOc1cc(-c2nc3c(C)cccn3c2NCC2CCCO2)ccc1O (configuration not stated),/,11.0%,13.0,9.0,3.91*,1.07
O=C(C(Cc1ccccc1)NS(=O)(=O)c1ccc(F)cc1)N1CCC2(CC1)OCCO2 (configuration not stated),i,4.0%,15.0,6.0,1.05,0.98
C=CCOC(=O)COc1cc(C)cc2oc(=O)c3c(c12)CCC3,/,3.0%,13.0,7.0,2.42*,1.01
Fc1ccccc1N1CCN(Cc2c(F)cccc2F)CC1,i,16.0%,0.0,49.0*,1.14,1.05
COc1cc(OC)c(OC)cc1CNC(C)C(O)c1ccccc1 (configuration not stated),i,8.0%,13.0,10.0,1.06,1.02
CCCNc1oc(-c2cccc3ccccc23)nc1C#N,/,6.0%,5.0,7.0,3.77*,1.06
CCNCC1(c2ccc(OC)c(OC)c2)CCCC1,i,0.0%,0.0,1.0,1.06,1
Cc1cccn2c(NCC3CCCO3)c(C(C)C)nc12 (configuration not stated),/,1.0%,0.0,2.0,3.63*,1.02
CCCCOC(=O)COc1cc(C)cc2oc(=O)c3c(c12)CCC3,i,3.0%,0.0,9.0,1.61,1.05
COCCNC(=O)c1c(NC(=O)c2ccco2)n(Cc2ccccc2)c2nc3ccccc3nc12,/,13.0%,19.0,7.0,3.76*,1.05
Cc1ccnc(-n2c(C)nc3ccccc3c2=O)c1,i,6.0%,8.0,9.0,1.11,1.04
Fc1ccccc1N1CCN(Cc2ccc3c(c2)OCO3)CC1,i,14.0%,8.0,34.0,1.11,1.09
